Test results as given in PubChem BioAssay AID1159580 (chemical genetic matrix, 2015).
Where “and” joins values, the source holds several entries; their conditions need not be identical. Equal entries are not always repeated. In all, about 5,500 compounds went through this assay and about 2,000 (36%) were called active. Another 18% or so got no clear call; they are omitted. Cut-off read from the data, not from the text of the source: active = normalized growth mostly below about 0.91 (no sharp cut-off); inconclusive = no clear call, values can overlap the other calls; inactive = mostly above about 0.92. This is one part of the list.

Assay: chemical genetic growth profiling, strain panel (AID 1159580);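 note: tested at 20 µM; growth read once vehicle control cultures reached saturation at 30 °C; 1 = growth at the plate median or of vehicle wells; lower values mean less growth of the strain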
Details: S. cerevisiae deletion strains, growth OD

Measured: normalized growth

CCCCC(=O)N(Cc1ccc(-c2ccccc2-c2nn[nH]n2)cc1)[C@H](C(=O)O)C(C)C
inactive: locus YAL013W, strain DEP1, stronger effect = lower value 0.992 | locus YAL021C, strain ccr4, stronger effect = lower value 0.974 | locus YAL026C, strain drs2, stronger effect = lower value 0.982 | locus YAL030W, strain snc1, stronger effect = lower value 0.993 | locus YBL061C, strain skt5, stronger effect = lower value 0.994 | locus YBR009C, strain hhf1, stronger effect = lower value 0.986 | locus YBR021W, strain FUR4, stronger effect = lower value 0.993 | locus YBR023C, strain chs3, stronger effect = lower value 1 | locus YBR171W, strain sec66, stronger effect = lower value 0.986 | locus YBR229C, strain ROT2, stronger effect = lower value 1 | locus YBR231C, strain swc5, stronger effect = lower value 1.01 | locus YBR279W, strain paf1, stronger effect = lower value 1 | locus YCL011C, strain gbp2, stronger effect = lower value 0.981 | locus YCL016C, strain dcc1, stronger effect = lower value 0.98 | locus YCL029C, strain bik1, stronger effect = lower value 0.962 | locus YCL061C, strain MRC1, stronger effect = lower value 0.971 | locus YCL069W, strain vba3, stronger effect = lower value 0.99 | locus YCR088W, strain abp1, stronger effect = lower value 0.99 | locus YDL005C, strain med2, stronger effect = lower value 1 | locus YDL035C, strain GPR1, stronger effect = lower value 0.987 | locus YDL040C, strain nat1, stronger effect = lower value 0.992 | locus YDL074C, strain BRE1, stronger effect = lower value 1 | locus YDL101C, strain DUN1, stronger effect = lower value 0.988 | locus YDL134C, strain PPH21, stronger effect = lower value 1.01 | locus YDL185W, strain tfp1, stronger effect = lower value 0.932 | locus YDL192W, strain arf1, stronger effect = lower value 0.972 | locus YDR001C, strain nth1, stronger effect = lower value 0.974 | locus YDR069C, strain doa4, stronger effect = lower value 0.993 | locus YDR101C, strain arx1, stronger effect = lower value 0.995 | locus YDR137W, strain rgp1, stronger effect = lower value 0.969 | locus YDR150W, strain NUM1, stronger effect = lower value 0.972 | locus YDR159W, strain sac3, stronger effect = lower value 0.946 | locus YDR162C, strain NBP2, stronger effect = lower value 0.982 | locus YDR195W, strain ref2 1 | locus YDR297W, strain sur2, stronger effect = lower value 0.994 | locus YDR318W, strain mcm21, stronger effect = lower value 0.979 | locus YDR334W, strain swr1, stronger effect = lower value 0.987 | locus YDR335W, strain msn5, stronger effect = lower value 0.994 | locus YDR388W, stronger effect = lower value 0.989 | locus YDR392W, strain spt3, stronger effect = lower value 0.979 | locus YDR502C, strain sam2, stronger effect = lower value 0.98 | locus YEL003W, strain gim4, stronger effect = lower value 0.968 | locus YEL037C, strain rad23, stronger effect = lower value 0.987 | locus YEL061C, strain CIN8 (second series), stronger effect = lower value 0.976 | locus YEL061C, strain CIN8, stronger effect = lower value 0.985 | locus YER015W, strain faa2, stronger effect = lower value 1.01 | locus YER016W, strain bim1, stronger effect = lower value 0.999 | locus YER110C, stronger effect = lower value 0.973 | locus YER111C, strain swi4, stronger effect = lower value 0.986 | locus YER155C, strain BEM2 (second series), stronger effect = lower value 1.03 | locus YER155C, strain BEM2, stronger effect = lower value 0.994 | locus YER167W, strain BCK2, stronger effect = lower value 0.954 | locus YFR010W, strain ubp6, stronger effect = lower value 0.995 | locus YGL078C, strain dbp3, stronger effect = lower value 0.97 | locus YGL086W, strain mad1, stronger effect = lower value 0.971 | locus YGL167C, strain pmr1, stronger effect = lower value 0.999 | locus YGL173C, strain kem1, stronger effect = lower value 1 | locus YGL227W, strain vid30, stronger effect = lower value 0.985 | locus YGL240W, strain doc1, stronger effect = lower value 1.01 | locus YGL248W, strain PDE1, stronger effect = lower value 0.991 | locus YGL253W, strain hxk2, stronger effect = lower value 0.986 | locus YGR078C, strain PAC10, stronger effect = lower value 0.988 | locus YGR135W, strain pre9, stronger effect = lower value 0.982 | locus YGR229C, strain SMI1, stronger effect = lower value 0.969 | locus YGR252W, strain gcn5, stronger effect = lower value 1.1 | locus YHR013C, strain ard1, stronger effect = lower value 1 | locus YHR027C, strain rpn1, stronger effect = lower value 0.994 | locus YHR030C, strain SLT2, stronger effect = lower value 0.984 and 0.959 | locus YHR079C, strain IRE1 (second series), stronger effect = lower value 0.978 | locus YHR079C, strain IRE1, stronger effect = lower value 0.955 | locus YHR094C, strain hxt1, stronger effect = lower value 0.972 | locus YHR129C, strain ARP1, stronger effect = lower value 0.999 | locus YHR142W, strain chs7, stronger effect = lower value 0.96 | locus YHR200W, strain rpn10, stronger effect = lower value 0.974 | locus YIL066C, strain RNR3, stronger effect = lower value 0.991 | locus YIL073C, strain SPO22, stronger effect = lower value 0.887 | locus YIL125W, strain kgd1, stronger effect = lower value 0.954 | locus YIR030C, strain dcg1, stronger effect = lower value 0.991 | locus YJL092W, strain hpr5, stronger effect = lower value 0.986 | locus YJL095W, strain BCK1 (second series), stronger effect = lower value 0.996 | locus YJL095W, strain BCK1, stronger effect = lower value 0.992 and 0.987 | locus YJL115W, strain asf1, stronger effect = lower value 0.971 | locus YJL129C, strain trk1, stronger effect = lower value 1.01 | locus YJL134W, strain LCB3, stronger effect = lower value 0.992 | locus YJL154C, strain vps35, stronger effect = lower value 0.986 | locus YJL164C, strain tpk1, stronger effect = lower value 0.988 | locus YJL166W, strain qcr8, stronger effect = lower value 0.999 | locus YJL168C, strain set2, stronger effect = lower value 0.984 | locus YJL187C, strain SWE1 (second series), stronger effect = lower value 0.983 | locus YJL187C, strain SWE1, stronger effect = lower value 0.99 | locus YJR043C, strain POL32, stronger effect = lower value 0.979
